# In PubChem BioAssay (EPA / NIEHS):
# Inconclusive results are not listed. Calls of active or inactive are those of the source. The calls were made as follows, unless noted: active = hit-call score of the fitted dose curve at least 0.9, where 1 is the maximum; inconclusive = response in the unintended direction; inactive = score below 0.9.
# Legend:
# THRA (gene 7067) [1] = biological target: THRA (gene 7067) (UniProt P10827); experiment: TOX21_TRA_COA_Agonist_Followup_ratio: Tox21 Thyroid Hormone Receptor alpha Agonism through Coactivator Recruitment Follow-Up Assay, Ratio (AID 2283948; active = hit-call score of the fitted dose curve at least 0.9, where 1 is the maximum; inactive = score below 0.9)
# Sequence of THRA (gene 7067) (P10827 whole entry, looked up, the tested form may be a part): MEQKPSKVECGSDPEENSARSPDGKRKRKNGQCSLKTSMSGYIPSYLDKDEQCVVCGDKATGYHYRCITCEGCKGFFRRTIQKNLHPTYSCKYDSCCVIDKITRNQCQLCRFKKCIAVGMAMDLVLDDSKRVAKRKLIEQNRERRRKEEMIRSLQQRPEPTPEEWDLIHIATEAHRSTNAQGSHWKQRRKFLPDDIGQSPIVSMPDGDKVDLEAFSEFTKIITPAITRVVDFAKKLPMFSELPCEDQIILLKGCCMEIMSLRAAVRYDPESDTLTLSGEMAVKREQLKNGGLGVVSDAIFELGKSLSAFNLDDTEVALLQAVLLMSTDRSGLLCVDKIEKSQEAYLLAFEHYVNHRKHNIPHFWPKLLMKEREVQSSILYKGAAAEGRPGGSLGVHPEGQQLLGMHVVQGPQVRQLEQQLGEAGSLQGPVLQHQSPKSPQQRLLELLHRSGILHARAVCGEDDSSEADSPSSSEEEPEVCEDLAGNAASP
# Outline: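 GST-TRa LBD 2.5 nM + 0.10% BSA + cpd; add fluorescein-SRC-2 200 nM, Tb-anti-GST 2 nM. TR-FRET ex 340, em 520/495 ratio. Norm: DMSO 0%, T3 100%; gain-of-signal fit.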
# [2] = biological target: T1, Thyroid hormone receptor alpha (Rattus norvegicus) + Thyroid hormone receptor beta (Rattus norvegicus) (UniProt P18113+P63059); experiment: TOX21_TR_LUC_GH3_Antagonist_Followup: Tox21 GH3 Thyroid Hormone Receptor Antagonism Luciferase Follow-Up Assay (AID 2283942)
# T1 sequence (P63059 whole entry, looked up): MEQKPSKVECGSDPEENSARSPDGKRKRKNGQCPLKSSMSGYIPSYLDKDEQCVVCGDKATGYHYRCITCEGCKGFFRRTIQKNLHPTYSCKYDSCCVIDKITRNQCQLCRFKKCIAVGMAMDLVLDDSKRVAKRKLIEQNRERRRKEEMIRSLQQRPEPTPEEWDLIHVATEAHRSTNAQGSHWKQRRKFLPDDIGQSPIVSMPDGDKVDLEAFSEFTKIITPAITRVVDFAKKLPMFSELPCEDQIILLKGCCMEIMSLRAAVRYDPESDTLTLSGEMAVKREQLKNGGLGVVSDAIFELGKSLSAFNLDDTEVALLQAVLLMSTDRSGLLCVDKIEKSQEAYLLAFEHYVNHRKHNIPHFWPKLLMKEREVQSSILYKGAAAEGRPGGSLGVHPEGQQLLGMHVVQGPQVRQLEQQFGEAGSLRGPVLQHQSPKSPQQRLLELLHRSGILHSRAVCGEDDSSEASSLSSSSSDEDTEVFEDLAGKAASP
# T1 sequence (P18113 whole entry, looked up): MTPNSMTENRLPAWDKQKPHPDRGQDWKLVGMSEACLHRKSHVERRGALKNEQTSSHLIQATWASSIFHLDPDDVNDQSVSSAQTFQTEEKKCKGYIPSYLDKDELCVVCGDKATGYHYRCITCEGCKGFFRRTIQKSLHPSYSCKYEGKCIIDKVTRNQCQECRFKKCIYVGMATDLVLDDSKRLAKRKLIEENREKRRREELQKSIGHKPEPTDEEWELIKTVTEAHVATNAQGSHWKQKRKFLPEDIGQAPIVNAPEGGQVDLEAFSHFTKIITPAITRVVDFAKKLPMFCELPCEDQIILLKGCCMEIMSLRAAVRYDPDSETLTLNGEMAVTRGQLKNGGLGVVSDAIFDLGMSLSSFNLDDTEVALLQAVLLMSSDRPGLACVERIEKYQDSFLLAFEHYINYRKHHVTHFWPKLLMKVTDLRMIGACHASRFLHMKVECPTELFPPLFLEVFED
# Method: TOX21_TR_LUC_GH3_Agonist_Followup is a secondary assay for the TOX21_TR_LUC_GH3_Agonist assay. TOX21_TR_LUC_GH3_Agonist_Followup is a cell-based, single-readout assay that uses GH3, a rat pituitary gland cell line, with measurements taken at 28 hours after chemical dosing in a 1536-well plate.TOX21_TR_LUC_GH3_Antagonist_Followup is one of one assay component(s) measured or calculated from the TOX21_TR_LUC_GH3_Antagonist_Followup assay. It is designed to make measurements of luciferase induction, a form of inducible reporter, as detected with bioluminescence signals by CellTiter-Glo Luciferase-coupled ATP quantitation technology.Data from the assay component TOX21_TR_LUC_GH3_Antagonist_Followup was analyzed into 1 assay endpoint. This assay endpoint, TOX21_TR_LUC_GH3_Antagonist_Followup, was analyzed in the positive analysis fitting direction relative to DMSO as the negative control and baseline of activity. Using a type of inducible reporter, gain-of-signal activity can be used to understand changes in the reporter gene as they relate to the gene THRA and THRB in the GH3 cell line using a luciferase reporter. Furthermore, this assay endpoint can be referred to as a primary readout, because the performed assay has only produced 1 assay endpoint. This assay endpoint is designated followup because it was a confirmatory screen following the primary qHTS assay. […]
# THRA (gene 7067) [3] = biological target: THRA (gene 7067) (UniProt P10827); experiment: TOX21_TRA_COA_Antagonist_Followup_ratio: Tox21 Thyroid Hormone Receptor alpha Antagonism through Coactivator Recruitment Follow-Up Assay, Ratio (AID 2283953)
# Outline: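 520:495 nm emission ratio (excitation 340 nm) reports fluorescein-SRC-2 peptide recruitment to GST-TRα LBD by TR-FRET with Tb anti-GST antibody. Values were normalized to DMSO (0%) and T3 control wells (100%); loss of signal indicated antagonism.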
# [4] = TOX21_PR_BLA_Followup_Agonist_viability: Viability Assessment in the Tox21 HEK293 Progesterone Receptor (PR) Agonism Beta-lactamase Follow-Up Assay (AID 2283935);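 also: cells exposed to compound for 16 hr at 37 °C; signal loss means lower viability so actives are cytotoxic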
# Outline: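 HEK293T PR-UAS-bla, 3,000 cells/well, 2% CS-FBS; 6 hr pre-incubation; cpd in DMSO, 16 hr 37C; LiveBLAzer 2 hr RT, then CellTiter-Glo 30 min RT, luminescence. Decrease = lost viability.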
# [5] = TOX21_PR_BLA_Followup_Antagonist_viability: Viability Assessment in the Tox21 HEK293 Progesterone Receptor (PR) Antagonism Beta-lactamase Follow-Up Assay (AID 2283936);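 also: hits lower the luminescence signal meaning cytotoxicity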
# Outline: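 PR-UAS-bla HEK293T cells (3,000/well, 2% charcoal-stripped FBS) given compound plus R5020 agonist, 16 h at 37C. CellTiter-Glo added after bla read, 30 min at room temperature; luminescence loss indicates cytotoxicity.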
# PGR (gene 5241) [6] = biological target: PGR (gene 5241) (UniProt P06401); experiment: TOX21_PR_LUC_Followup_Antagonist: Tox21 HEK293 Progesterone Receptor (PR) Antagonism Luciferase Follow-Up Assay (AID 2283938);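 also: curve fitted upward as signal gain over DMSO baseline despite antagonist label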
# Sequence of PGR (gene 5241) (P06401 whole entry, looked up): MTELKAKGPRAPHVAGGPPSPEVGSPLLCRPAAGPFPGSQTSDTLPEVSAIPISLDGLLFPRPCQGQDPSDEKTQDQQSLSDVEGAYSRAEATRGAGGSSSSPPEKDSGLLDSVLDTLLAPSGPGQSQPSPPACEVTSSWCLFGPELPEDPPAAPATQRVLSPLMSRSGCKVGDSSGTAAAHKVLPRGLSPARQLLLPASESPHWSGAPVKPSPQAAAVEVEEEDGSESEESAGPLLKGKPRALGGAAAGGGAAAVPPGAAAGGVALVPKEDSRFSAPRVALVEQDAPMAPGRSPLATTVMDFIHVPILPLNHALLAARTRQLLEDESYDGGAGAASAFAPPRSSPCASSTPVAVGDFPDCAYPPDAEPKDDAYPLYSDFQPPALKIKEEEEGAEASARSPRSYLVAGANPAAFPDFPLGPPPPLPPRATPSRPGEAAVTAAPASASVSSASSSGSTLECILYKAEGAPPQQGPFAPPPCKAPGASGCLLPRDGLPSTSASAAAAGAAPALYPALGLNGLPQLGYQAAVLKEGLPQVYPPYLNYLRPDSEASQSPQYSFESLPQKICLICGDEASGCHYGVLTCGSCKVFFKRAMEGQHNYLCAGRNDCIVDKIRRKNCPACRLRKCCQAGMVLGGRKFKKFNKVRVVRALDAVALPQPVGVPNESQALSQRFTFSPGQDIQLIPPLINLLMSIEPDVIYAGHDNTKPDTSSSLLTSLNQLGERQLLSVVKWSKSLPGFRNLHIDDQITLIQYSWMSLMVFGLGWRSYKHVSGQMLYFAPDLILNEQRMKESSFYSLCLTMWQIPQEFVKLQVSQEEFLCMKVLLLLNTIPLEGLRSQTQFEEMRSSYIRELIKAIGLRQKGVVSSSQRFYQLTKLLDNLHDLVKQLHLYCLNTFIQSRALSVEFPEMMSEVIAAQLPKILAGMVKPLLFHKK
# Outline: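 Luminescence from ONE-Glo reagent, measured after 30 min at room temperature, served as readout. Cells (HEK293 carrying PR-A-luc) had been treated 16 h at 37C with DMSO-dissolved compounds. Activity was fitted against DMSO controls.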
# [7] = TOX21_PR_LUC_Followup_Antagonist_viability: Viability Assessment in the Tox21 HEK293 Progesterone Receptor (PR) Antagonism Luciferase Follow-Up Assay (AID 2283940)
# Outline: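 Multiplexed viability counter-screen: after 5 days in charcoal-stripped-FBS medium, HEK293-PR-A-luc cells are plated, pinned with DMSO-dissolved compounds for 16 h at 37C, and ATP content is quantified luminescently via CellTiter-Glo.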
# [8] = TOX21_PR_LUC_Followup_Agonist_viability: Viability Assessment in the Tox21 HEK293 Progesterone Receptor (PR) Agonism Luciferase Follow-Up Assay (AID 2283941);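 also: loss of signal means cytotoxicity so actives lower viability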
# Outline: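 Cells were kept 5 days in charcoal-stripped serum medium before plating HEK293-PR-A-luc at 3,000 cells/well. After 5 h they received DMSO-dissolved compound and incubated 16 h at 37C. Viability was taken from CellTiter-Glo ATP luminescence.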
# PGR (gene 5241) [9] = biological target: PGR (gene 5241) (UniProt P06401); experiment: TOX21_PR_LUC_Followup_Agonist: Tox21 HEK293 Progesterone Receptor (PR) Agonism Luciferase Follow-Up Assay (AID 2283937; active = hit-call score of the fitted dose curve at least 0.9, where 1 is the maximum; inactive = score below 0.9)
# Outline: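 Cells: HEK293-PR-A-luc, 3,000/well, 10% charcoal-stripped FBS assay medium. Compound added after 5 h; 16 h, 37C, 0% CO2. ONE-Glo luciferase, luminescence. Positive fit vs DMSO.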
# [10] = biological target: T1, Thyroid hormone receptor alpha (Rattus norvegicus) + Thyroid hormone receptor beta (Rattus norvegicus); experiment: TOX21_TR_LUC_GH3_Agonist_Followup: Tox21 GH3 Thyroid Hormone Receptor Agonism Luciferase Follow-Up Assay (AID 2283939)
# Outline: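 Rat GH3 cells (1,500/well) in serum-free assay medium, treated with 15-point series, 92 uM to 5 nM final, for 24 h at 37C. Luciferase via ONE-Glo luminescence; gain of signal fitted against DMSO, T3 positive control.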
compound,measurement,setting,value
Clc1ccc(Cl)c(Cl)c1,outcome,THRA (gene 7067) [1],inactive
COC(=O)Nc1nc2ccccc2[nH]1,outcome,[2],inactive
same,outcome,THRA (gene 7067) [3],inactive
CCCCOC(=O)c1ccccc1C(=O)OCc1ccccc1,outcome,[4],inactive
same,outcome,[5],inactive
same,outcome,PGR (gene 5241) [6],inactive
same,outcome,[7],inactive
same,outcome,[8],inactive
Clc1ccc(C(c2ccc(Cl)cc2)C(Cl)(Cl)Cl)cc1,AC50,[4],84.9 µM (active)
same,outcome,[5],inactive
same,AC50,PGR (gene 5241) [6],32.5 µM (active)
same,outcome,[7],inactive
same,outcome,[8],inactive
C[C@]12C=CC3=C4CCC(=O)C=C4CC[C@H]3[C@@H]1CC[C@@H]2O,outcome,[4],inactive
same,outcome,[5],inactive
same,AC50,PGR (gene 5241) [9],0.00268 µM (active)
same,outcome,PGR (gene 5241) [6],inactive
same,outcome,[7],inactive
same,outcome,[8],inactive
CN(C)c1ccc(C(=O)c2ccc(N(C)C)cc2)cc1,outcome,[2],inactive
Cc1ccc(N)cc1,outcome,[10],inactive
same,outcome,THRA (gene 7067) [1],inactive
O=[N+]([O-])c1ccc(Oc2ccc(Cl)cc2Cl)cc1,outcome,[4],inactive
same,outcome,PGR (gene 5241) [6],inactive
same,outcome,[7],inactive
same,outcome,[8],inactive
ClC1=C(Cl)[C@]2(Cl)[C@H]3[C@H]([C@@H]4C=C[C@H]3C4)[C@@]1(Cl)C2(Cl)Cl,AC50,[4],62.6 µM (active)
same,outcome,[5],inactive
same,AC50,PGR (gene 5241) [6],46.1 µM (active)
Clc1ccc(C(c2ccc(Cl)cc2)C(Cl)Cl)cc1,outcome,[4],inactive
same,outcome,[5],inactive
same,AC50,PGR (gene 5241) [6],33.8 µM (active)
